# Reference: PubChem BioAssay
# “And” between values parts separate entries of the source, which are not always exact repeats. Equal entries are not always repeated. The source made the active and inactive calls.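 Rule for the calls, unless noted: active = at least 20% inhibition of 6-phosphogluconate dehydrogenase activity; inactive = the rest.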
# Key:
# [1] = molecular target: 6-phosphogluconate dehydrogenase, decarboxylating (Homo sapiens) (UniProt P52209); test: 6PGD enzyme inhibitors, primary screen, biochemical, human, recombinant enzyme, NADPH absorbance (AID 1159550); conditions: recombinant 6PGD, NADPH absorbance 341 nm; at 10 µM; stronger effect = higher value
# Chain of 6-phosphogluconate dehydrogenase, decarboxylating (Homo sapiens) (P52209 whole entry, looked up): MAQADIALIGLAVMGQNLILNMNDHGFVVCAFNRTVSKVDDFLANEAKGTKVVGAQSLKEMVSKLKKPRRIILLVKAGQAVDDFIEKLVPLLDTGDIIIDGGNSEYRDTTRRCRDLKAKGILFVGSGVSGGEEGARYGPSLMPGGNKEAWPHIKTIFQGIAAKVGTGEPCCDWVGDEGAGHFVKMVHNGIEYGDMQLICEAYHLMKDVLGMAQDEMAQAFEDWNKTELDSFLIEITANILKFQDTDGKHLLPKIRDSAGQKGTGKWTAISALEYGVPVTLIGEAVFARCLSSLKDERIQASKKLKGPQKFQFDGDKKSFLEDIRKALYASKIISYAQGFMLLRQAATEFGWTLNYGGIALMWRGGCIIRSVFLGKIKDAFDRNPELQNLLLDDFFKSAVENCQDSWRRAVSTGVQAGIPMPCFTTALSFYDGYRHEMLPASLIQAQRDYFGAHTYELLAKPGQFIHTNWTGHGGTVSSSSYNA
# [2] = differential killing of epithelial or mesenchymal cells, primary screen, imaging, PC-3E GFP, TEM4-18 mCherry, co-culture (AID 1345086;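 active = compounds killing one labelled cell type while sparing the other, by normalised counts and ratio limits, not self-fluorescent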;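 for all read-outs here: cells exposed to compound for 72 h before imaging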;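 for red/green cell ratio (normalised): normalised mesenchymal count divided by normalised epithelial count so high means epithelial killing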); conditions: imaging cell counts, at 1 µM; for red/green cell ratio (normalised): actives lie on both sides, counts scaled to control wells, 1 = unselective
# [3] = molecular target: Mitogen-activated protein kinase 7 (Homo sapiens) (UniProt Q13164); test: ERK5 transactivation activators in reporter cells, primary screen, cell-based, HTS (AID 1508626;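 active = luciferase signal above three times the same-plate solvent-only control wells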;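 note: luciferase driven by Gal4-ERK5 fusion binding five Gal4 sites before minimal TATA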); conditions: HeLa Gal4-ERK5 transactivation, 18 h, at 5 µM, stronger effect = higher value
# Chain of Mitogen-activated protein kinase 7 (Homo sapiens) (Q13164 whole entry, looked up, the tested form may be a part): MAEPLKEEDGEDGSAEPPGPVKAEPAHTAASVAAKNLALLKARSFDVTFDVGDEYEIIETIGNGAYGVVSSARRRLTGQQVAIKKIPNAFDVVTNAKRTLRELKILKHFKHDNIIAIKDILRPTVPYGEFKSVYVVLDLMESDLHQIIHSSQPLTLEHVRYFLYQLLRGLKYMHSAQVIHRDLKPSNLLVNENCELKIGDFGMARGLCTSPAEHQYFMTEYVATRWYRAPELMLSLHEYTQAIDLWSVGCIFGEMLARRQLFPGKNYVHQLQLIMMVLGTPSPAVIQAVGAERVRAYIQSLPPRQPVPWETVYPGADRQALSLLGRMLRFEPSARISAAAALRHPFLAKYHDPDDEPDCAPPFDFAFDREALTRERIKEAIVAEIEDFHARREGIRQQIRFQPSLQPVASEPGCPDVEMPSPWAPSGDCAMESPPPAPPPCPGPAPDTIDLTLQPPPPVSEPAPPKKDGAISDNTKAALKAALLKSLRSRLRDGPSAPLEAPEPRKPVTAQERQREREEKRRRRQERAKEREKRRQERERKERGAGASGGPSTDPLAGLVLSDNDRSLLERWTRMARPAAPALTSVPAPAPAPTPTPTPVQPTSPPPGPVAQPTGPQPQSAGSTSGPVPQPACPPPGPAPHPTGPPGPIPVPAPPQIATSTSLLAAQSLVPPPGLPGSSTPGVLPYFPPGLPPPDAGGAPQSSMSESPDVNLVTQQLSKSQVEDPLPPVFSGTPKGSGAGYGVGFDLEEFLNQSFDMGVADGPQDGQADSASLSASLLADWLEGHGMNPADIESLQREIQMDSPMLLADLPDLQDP
# [4] = measured here: epithelial PC-3E GFP cell survival
# [5] = measured here: mesenchymal TEM4-18 mCherry cell survival
SMILES,inhibition [1],red/green cell ratio (normalised) [2],"normalised cell number [2, 4]","normalised cell number [2, 5]",luciferase signal [3]
CCOC(=O)c1c(C)cc(O)cc1O,0.669% (inactive),0.99 (inactive),0.99,0.99,72 AU (inactive)
CC(=O)O[C@@H]1CC2C(C)(CC[C@H](O)C2(C)C)C2CC[C@]3(C)C(=CC(=O)O[C@H]3c3ccoc3)C21C (stereo not given in full),0.669% (inactive),1.03 (inactive),1.07,1.1,16 AU (inactive)
COc1cc(/C=C/C(=O)O)cc(OC)c1OC,-1.71% (inactive),0.99 (inactive),1.06,1.04,52 AU (inactive)
CCCCCC(=O)Cc1cc(O)cc(O)c1C(=O)Oc1cc(CC(=O)CCCCC)c(C(=O)O)c(OC)c1,6.8% (inactive),1.08 (inactive),0.95,1.03,160 AU (inactive)
O=C(Nc1ccccc1)Nc1ccccc1,0.726% (inactive),0.79 (inactive),1.16,0.91,108 AU (inactive)
COc1cc2ccc(=O)oc2c(OC)c1OC,1.65% (inactive),0.93 (inactive),0.81,0.75,16 AU (inactive)
C=CC(C1=CC(=O)C(OC)=CC1=O)c1ccc(OC)cc1 (stereo not given),9.18% (inactive),0.93 (inactive),1.1,1.03,36 AU (inactive)
COc1cc(O)c(C)c(O)c1,5.9% (inactive),0.94 (inactive),1.19,1.12,48 AU (inactive)
C=C1C2CC[C@@]3(C)[C@H](c4ccoc4)OC(=O)C[C@]13O[C@H]1CC(O)C(C)(C)C(CC(=O)OC)[C@@]21C (stereo not given in full),24.1% (active),1.02 (inactive),0.98,1,16 AU (inactive)
CC(C(=O)O)[C@H]1CCC2C3CC=C4C[C@@H](O)CC[C@]4(C)C3CC[C@@]21C (stereo not given in full),8.3% (inactive),0.91 (inactive),1.12,1.02,44 AU (inactive)
CC(=O)O[C@@H]1CC2C(C)(C)[C@H](O)CC[C@]2(C)C2CC[C@@]3(C)[C@H](c4ccoc4)OC(=O)C4OC43[C@@]21C (stereo not given in full),-1.03% (inactive) and -1.39% (inactive),1.03 (inactive),1.03,1.06,36 AU (inactive)
COc1c(-c2coc3cc4c(cc3c2=O)CC(O)C(C)(C)O4)ccc2c1C=CC(C)(C)O2 (stereo not given),-4.11% (inactive),0.82 (inactive),1.08,0.88,24 AU (inactive)
O=c1cc(-c2ccc(O)cc2)oc2cc(O[C@@H]3O[C@H](CO)[C@@H](O)[C@H](O)[C@H]3O[C@@H]3OC[C@](O)(CO)[C@H]3O)cc(O)c12,-39.6% (inactive),0.8 (inactive),1.3,1.03,196 AU (active)
C=C1C2CC[C@@]3(C)[C@H](c4ccoc4)OC(=O)C[C@]13O[C@H]1CC(=O)C(C)(C)[C@H](C(O)C(=O)OC)[C@@]21C (stereo not given in full),-4.16% (inactive),0.98 (inactive),0.75,0.74,28 AU (inactive)
O=C(/C=C/c1ccccc1)c1ccc(O)cc1,1.18% (inactive),1.04 (inactive),0.75,0.79,28 AU (inactive)
